From PubChem
NALP1 yeast inh: NALP1 inflammasome inhibitors in reconstituted yeast, colorimetric, S. cerevisiae, triplicate retest | 280,000 tested, 0.61% active | S. cerevisiae NALP1/ASC/caspase-1 growth, X-gal OD620, 72 h | inhibition, % at 10 µM; in the data active = inhibition mostly above about 24%, no sharp cut-off; inactive = mostly below about 32%
tim10-1 inh: growth inhibitors of tim10-1 mutant yeast, primary screen, luminescence, uHTS. S. cerevisiae tim10-1 ts strain growth, BacTiter-Glo, 24 h. inhibition, % at 20 µM. 330,000 tested, 2.2% active. AID 463190, 2010;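 active = inhibition of at least 40%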;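 note: mutant grown at 25 °C; 0% = DMSO wells with yeast and 100% = wells holding no yeast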
TIM10 inh: growth inhibitors of isogenic TIM10 control yeast, primary screen, counter-screen for tim10-1 yeast inhibitor project, luminescence, uHTS; S. cerevisiae TIM10 strain growth, BacTiter-Glo luminescence, 24 h; inhibition, % at 10 µM; 330,000 tested, 1.4% active; AID 463195, 2010;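 active = inhibition of 40% or more at the single tested concentration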;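 note: wild-type TIM10 isogenic control strain grown at permissive 25 °C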
NLRP3 yeast inh: NALP3 inflammasome inhibitors in reconstituted yeast, primary screen, luminescence, uHTS; Yeast reconstituted NLRP3/ASC/caspase-1, beta-gal luminescence, 24 h; inhibition, % at 10 µM; 330,000 tested, 0.39% active; AID 2825, 2010;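 active = inhibition of 50% or more; inactive = inhibition below 50%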;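 note: plate controls were induced DMSO wells for no effect and uninduced yeast grown without galactose for full effect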
tim23-1 inh: growth inhibitors of tim23-1 mutant yeast, primary screen, luminescence, uHTS; S. cerevisiae tim23-1 growth, BacTiter-Glo luminescence, 24 h; inhibition, % at 20 µM; 330,000 tested, 1.3% active; AID 463212, 2010;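 active = growth inhibition of the mutant yeast at or above 50%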;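 note: temperature-sensitive mutant grown at 25 °C; plate controls were DMSO-treated mutant yeast for no effect and medium wells lacking yeast for full effect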
* marks the source's active call; other numbers are inactive results; . = no result shown. Only some compounds are listed: those with a hit (about 4.1% of all), similar ones and a draw of the others.

SMILES | NALP1 yeast inh | tim10-1 inh | TIM10 inh | NLRP3 yeast inh | tim23-1 inh
CCN1CCN(c2cc(C)c3cc(NC(=O)c4ccccc4F)ccc3n2)CC1 | 37* | . | . | . | .
Cn1c(CC(=O)Nc2ccc(Cl)c(Cl)c2)n[nH]c1=S | 0 | -2 | -5 | 12 | 1
Nc1ccc(C(=O)c2cccs2)cc1 | 48* | 7 | 13 | 29 | 19
NNC(=O)c1cccc(COc2ccc(Br)cc2)c1 | 36 | 39 | 26 | 30 | 46
COc1ccccc1N1CCN(C(=O)c2ccc3[nH]c4c(c3c2)CCCC4)CC1 | 44 | 40 | 28 | 26 | 41
O=C(O)Cc1cn(-c2ccccc2)nc1-c1ccc(Cl)cc1 | -3 | 10 | 0 | 18 | 14
Cc1ccc(Nc2cc(C)nc(NCc3ccccc3)n2)cc1 | 51* | 12 | 11 | 18 | -4
O=C(CCC1CCCC1)c1c(O)c2ccccc2oc1=O | 40* | -13 | -26 | 35 | 1
O=S(=O)(NCC1NCCc2ccccc21)c1ccccc1 (stereo not given) | 1 | 13 | 8 | 8 | 18
COc1cccc(CNC(=O)C(=O)N2CCC3(CC2)OCCN3S(=O)(=O)c2ccc(C)cc2)c1 | . | 22 | 6 | 18 | 18
Cc1nc(Nc2ccccc2)sc1C(=O)c1ccccc1 | 4 | 15 | 27 | 15 | 32
COc1cccc(/C=N/NC(=O)CNC(=O)c2ccc3c(c2)OCCO3)c1O | 9 | 18 | 15 | 7 | 10
CC(C)(Cl)C1Cc2cc3ccc(=O)oc3cc2O1 (stereo not given) | 24* | -1 | 8 | 9 | 7
O=C(Nc1ccc2c(c1)OCO2)c1ccc2c(c1)OCO2 | 34 | 12 | 6 | 20 | 13
COc1ccc(-n2cc(-c3ccccc3)nc2SC)cc1 | 21 | 37 | 37 | 23 | 47
O=C(C1CCN(S(=O)(=O)c2ccccc2)CC1)N1CCCCC1 | 1 | 23 | -3 | 3 | 21
CC(=O)/C=C(\C)Nc1ccccc1O | 43* | -83 | -46 | 21 | -18
Fc1ccc(C2CCCN2Cc2nc(Cc3ccccc3F)no2)cc1 (stereo not given) | 24* | 19 | -4 | 0 | 34
OC(CN1CCN(Cc2ccccc2)CC1)Cn1c2ccccc2c2ccccc21 (stereo not given) | 50* | 28 | 30 | 31 | 0
CCOc1ccc(Oc2c(C)oc3cc(O)ccc3c2=O)cc1 | 25* | 15 | 13 | 8 | 28
Cc1ccsc1C(=O)Nc1nc2ccccc2[nH]1 | 2 | -10 | 0 | 27 | 30
Cc1ccc(CS(=O)(=O)c2ccc(C(=O)N3CCCCC3)cc2[N+](=O)[O-])cc1 | -5 | 24 | 19 | 24 | 24
CCOc1ccc(S(=O)(=O)Nc2ccc(C(=O)N/N=C(\C)c3ccc(-n4ccnc4)cc3)cc2)cc1 | 35* | 7 | 1 | 2 | 6
CCOc1cc(C2/C(=C(\O)c3cc(C)ccc3C)C(=O)C(=O)N2CCN(C)C)ccc1O (stereo not given) | 40* | 19 | 5 | -4 | 13
Cc1cc(Cl)c(OCCOCCN2CCC(C)CC2)c(Br)c1 | 52* | 0 | 13 | 17 | -6
SMILES | NALP1 yeast inh | tim10-1 inh | TIM10 inh | NLRP3 yeast inh | tim23-1 inh
CCOC(=O)C(=O)NNc1ccc(Cl)cc1 | 50* | 7 | -70 | 27 | -117
CCOC(=O)C1=C(C)Nc2nnnn2C1c1c[nH]c2ccccc12 (stereo not given) | 46* | -6 | -4 | -7 | 4
CC1CCCC(C)N1C(=C(Cl)Cl)C(=C1SCCS1)[N+](=O)[O-] (stereo not given) | 23 | 13 | 18 | 23 | 31
COc1ccccc1N1CCN(CCCCCCOc2ccc(F)cc2)CC1 | 46* | -17 | 4 | 26 | -13
Cc1ccc(-n2nc(C)c3c(C)c(CCC(=O)NC(C)c4ccccc4)c(C)nc32)cc1 (stereo not given) | 39* | 24 | 25 | 14 | 13
CCCc1[nH]nc2c1C(c1ccoc1)C(C#N)=C(N)O2 (stereo not given) | 58* | 25 | 32 | 5 | 43
Oc1ccc(Cl)cc1CNCC1CCCCC1 | . | 10 | 4 | 20 | 42
O=C(O)/C=C/c1cn(-c2ncc(C(F)(F)F)cc2Cl)c2ccccc12 | 9 | 8 | 9 | -11 | 24
COc1cc(NC(=O)c2cccs2)ccc1NC(=O)Cc1ccccc1 | 22 | -16 | 17 | 13 | 49
CCN(C(=O)CCS(=O)(=O)c1cccc2nonc12)c1ccc(F)cc1 | 15 | 0 | 19 | 12 | 17
COC(=O)CN(c1ccccc1C)S(C)(=O)=O | 31* | 15 | -9 | 9 | -15
Cc1cccc2sc(N(CCN(C)C)C(=O)/C=C/c3cccs3)nc12 | 54* | 13 | 29 | 39 | 10
CCOC(=O)c1c(C)nc2c(c1-c1ccc(Cl)cc1)C(=O)CC(C)(C)C2 | 30 | 20 | 19 | 9 | 26
Cc1ccc(S(=O)(=O)CCC(=O)N2CCN(c3ccccc3F)CC2)cc1 | 2 | 24 | -23 | 5 | 2
Cc1ccc(NC(=O)Cn2cnc3cc([N+](=O)[O-])ccc3c2=O)cc1 | 37* | -23 | 2 | 31 | -15
c1ccc2c(Nc3ccc4c(c3)OCCO4)c3c(nc2c1)CCCC3 | 29* | 15 | 6 | 7 | 5
Cn1c(-c2ccc(C=O)s2)nc2c3ccccc3c3ccccc3c21 | 32* | 29 | 18 | 24 | 23
COc1ccc(-c2nc(CS(=O)(=O)CC(=O)NC3CCC(C)CC3)c(C)o2)cc1 (stereo not given) | 1 | 17 | 4 | 1 | 11
Cc1cc(Br)ccc1OCCn1ccnc1 | 55* | -26 | 6 | 27 | -15
CCOC(=O)c1ccc(N2C(=O)CC(N3CCOCC3)C2=O)cc1 (stereo not given) | 30* | 29 | 14 | 13 | 30
COc1ccc(N2CCN(C(=O)[C@@H]3CCCN3C3=NS(=O)(=O)c4ccccc43)CC2)cc1 | . | 10 | 4 | 12 | 9
CCCCCn1c(=O)[nH]c2cc(C(=O)NCCCN3CCC(C)CC3)ccc2c1=O | 32* | 13 | -14 | -8 | 3
CN(C)S(=O)(=O)c1ccc(N2CCCC2)c(C(=O)Nc2ccccc2Br)c1 | . | 2 | -1 | 10 | -5
CCOC(=O)c1cnc2c(C(=O)OCC)cnn2c1N | 38* | 3 | 7 | 9 | -5
CCCCn1nnc(NC(=O)c2ccc(-c3ccccc3[N+](=O)[O-])o2)n1 | 30* | 13 | 19 | 18 | 24
CCC(=O)Nc1ccc(N2CCCCC2)cc1 | 40* | 6 | 10 | 7 | 20
COC(=O)C1CC23C=CCN4CCC5(c6ccccc6NC15C2C)C43 (stereo not given) | 37* | 40 | 10 | 8 | 29
COc1cccc(OC)c1C(=O)Nc1cccc(C(C)=O)c1 | 10 | 16 | -6 | 9 | 2
COc1ccc(C(C(=O)NC2CCCC2)N(CC2CCCO2)C(=O)Cc2cccs2)cc1OC (stereo not given) | -11 | 16 | 19 | 7 | 4
